# Test results published in PubChem BioAssay (NCI).
# The panel holds about 83,000 compounds, 20% with a hit somewhere; the sample as a whole holds those more often.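 96-well plates, one dose, 48 hours. Percent growth reported; active if below 10.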 Active and inactive are the calls of the source.
# Tested on: OVCAR-8 ovarian
# Assay: NCI-60 one-dose screen, 48 h (100 = growth as untreated, 0 = no growth, -100 = all killed)
# Conditions: 10 µM unless noted
row,SMILES,growth
1,C=C1C(=O)O[C@H]2[C@H]1CC/C(COC(=O)/C=C\C(=O)O)=C\CC[C@@]1(C)O[C@@H]21,101% (inactive)
2,CCCCC1CCc2cccc3c(SCC(=O)N(C)c4ccc(Cl)cc4)cc[n+]1c23 (stereo not given),113% (inactive)
3,O=C(c1nc2ccccc2[nH]1)C1C(c2cccc([N+](=O)[O-])c2)C2CC3CCCCC3N2[C@@]12C(=O)Nc1cc(Cl)ccc12 (stereo not given in full),45.1% (inactive)
4,O=C1/C(=C/c2ccc(O)cc2)COc2ccc(O)cc21,108% (inactive)
5,O=C1/C(=C/c2ccc(O)cc2)COc2ccc(O)c(O)c21,17.6% (inactive)
6,COc1cc2nc(NC3CCCC3)nc(NC3CCN(C(C)C)CC3)c2cc1OC,89.7% (inactive)
7,Cc1ccccc1CNC(=O)C1CN(c2ccc(Cl)cc2)N(c2ccc(Cl)cc2)C1=O (stereo not given),87.9% (inactive)
8,COc1cc(C2CC(c3ccc(Nc4nc(NCCO)nc(N5CCOCC5)n4)cc3)=NN2c2cc(Cl)cc(Cl)c2)cc(OC)c1OC (stereo not given),48.8% (inactive)
9,O=C(c1nc2ccccc2[nH]1)C1C(c2ccc([N+](=O)[O-])cc2)C2CC3CCCCC3N2[C@@]12C(=O)Nc1cc(Cl)ccc12 (stereo not given in full),35% (inactive)
10,O=C(Cn1cc(COc2ncnc3c2cnn3-c2ccccc2)nn1)Nc1cccc2ccccc12,87.9% (inactive)
11,CN1C(=O)N(C)C2Nn3c(s/c(=C\c4ccc(Cl)cc4Cl)c3=O)=NC21 (stereo not given),69.3% (inactive)
12,O=Cc1cc2ccccc2nc1Nc1nccs1,47.6% (inactive)
13,O=C1/C(=C/c2cccc(O)c2)COc2ccc(O)cc21,68.7% (inactive)
14,COc1cc2nc(NC3CCC3)nc(NC3CCN(C(C)C)CC3)c2cc1OC,58.2% (inactive)
15,O=C(c1nc2ccccc2[nH]1)C1[C@@H](c2cccc(O)c2)C2CC3CCCCC3N2[C@@]12C(=O)Nc1cc(Cl)ccc12 (stereo not given in full),52.5% (inactive)
16,CCN1C(=O)N(c2ccccc2)C2NN=c3s/c(=C4\C(=O)N(C(C)C)c5ccccc54)c(=O)n3C21 (stereo not given),31.6% (inactive)
17,Cc1sc2ncn(CC(=O)Nc3ccc(S(N)(=O)=O)cc3)c(=O)c2c1C,96.5% (inactive)
18,COC(=O)c1c2c(c(C)[n+]([O-])c1C)C(=O)C(NCc1ccc(F)c(F)c1)=CC2=O,4.63% (active)

row,SMILES,growth
1,CNCCNc1nc2ccccc2c2c(=O)c3cccc(OC)c3sc12,23.7% (inactive)
2,CNCCNc1nc2ccccc2c2c(=O)c3cccc(C)c3sc12,37.4% (inactive)
3,COc1cc(/C=C2\Oc3cc(OCCCN4CCCC4)ccc3C2=O)cc(OC)c1,56.4% (inactive)
4,COC(=O)[C@H](NC(=O)C1(C)CCC[C@]2(C)[C@H]3C[C@H]4C(C(C)C)=C[C@]3(CC[C@@H]12)[C@@H]1C(=O)CCC(=O)[C@@H]14)C(C)C (stereo not given in full),101% (inactive)
5,COc1cc(/C=C2\CN(C)C/C(=C\c3cc(CN4CCCCC4)c(O)c(OC)c3)C2=O)cc(CN2CCCCC2)c1O,39.2% (inactive)
6,O=S(=O)(Nc1ncccn1)c1ccc(NC2Nc3nc4ccccc4nc3S2)cc1 (stereo not given),98.8% (inactive)
7,O=C1CCC(N2C(=O)c3cccc(NCCCCCCOc4ccc(Nc5nccc(Nc6ccccc6)n5)cc4)c3C2=O)C(=O)N1 (stereo not given),77.8% (inactive)
8,Cc1c(-c2csc(-n3nc(C(F)(F)F)cc3C(F)(F)F)n2)no[n+]1[O-],99.2% (inactive)
9,O=C(NCc1ccccc1)C1CN(c2ccc(Cl)cc2)N(c2ccc(Cl)cc2)C1=O (stereo not given),86.5% (inactive)
10,c1ccc2c(c1)oc1cc3sccc3nc12,101% (inactive)
11,CCCCC1COc2cccc3c2N1C=C/C3=C\C(=O)N(C)c1ccccc1 (stereo not given),52.9% (inactive)
12,COc1cc(/C=C/C(=O)c2ccc(Nc3nc(NCCO)nc(N4CCOCC4)n3)cc2)cc(OC)c1OC,11.6% (inactive)
13,Cc1cccc2c(=O)c3c(sc12)c(NCCCNCCO)nc1ccccc13,45.4% (inactive)
14,COc1cc(/C=C2\CN(C)C/C(=C\c3cc(CN4CCCC4)c(O)c(OC)c3)C2=O)cc(CN2CCCC2)c1O,65.5% (inactive)
15,O=C(/C=C/c1ccc(C(F)(F)F)cc1)c1ccc(Nc2nc(NCCO)nc(N3CCOCC3)n2)cc1,28.5% (inactive)
16,NCCOc1ccccc1/C=C1\c2ccccc2-c2ccc([N+](=O)[O-])cc21,-38.7% (active)
17,O=C(/C=C/c1ccc(F)cc1)c1ccc(Nc2nc(NCCO)nc(Nc3ccc(Cl)cc3)n2)cc1,78.4% (inactive)
